Measurements taken from PubChem BioAssay.
Several values for one entry are separate records, joined by “and”; a condition that tells them apart may be missing. Equal entries are not always repeated. Records with an inconclusive call do not appear. Activity calls are given as the source filed them.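 The calls were made as follows, unless noted: active = normalized viability below 100% at a tested concentration; inactive = the rest.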

Tests used:
[1] = growth inhibition of DIPG glioma cells, dose response, cell-based, SU-DIPG-XVII, MIPE5.0, CellTiter-Glo, qHTS (AID 1347060; cut-off not given, nearly all actives have AC50 up to about 26 µM;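 also: cells exposed to compound for 48 hours before viability readout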); details: SU-DIPG-XVII viability, CellTiter-Glo ATP luminescence
[2] = growth inhibition of DIPG glioma cells, dose response, cell-based, JHH-DIPG-1, MIPE4.0, CellTiter-Glo, qHTS (AID 1347062; cut-off not given, nearly all actives have AC50 up to about 27 µM;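 also: cells exposed to compound for two days before readout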); details: JHH-DIPG-1 viability, CellTiter-Glo ATP luminescence
[3] = growth inhibition of DIPG glioma cells, dose response, cell-based, SU-DIPG-IV, MIPE4.0, CellTiter-Glo, qHTS (AID 1347063; cut-off not given, nearly all actives have AC50 up to about 30 µM;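 also: compound exposure lasted 48 hours before the viability readout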); details: SU-DIPG-IV viability, CellTiter-Glo ATP luminescence
[4] = growth inhibition of DIPG glioma cells, dose response, cell-based, SU-DIPG-XIII, MIPE5.0, CellTiter-Glo, qHTS (AID 1347064; cut-off not given, nearly all actives have AC50 up to about 23 µM;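 also: cells exposed to compound for 48 hours before the viability read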); details: SU-DIPG-XIII viability, CellTiter-Glo ATP luminescence
[5] = viability loss in pontine glioma line – cell-based, SU-DIPG-XXV, MIPE5.0, CellTiter-Glo, qHTS, dose response (AID 1347065; cut-off not given, nearly all actives have AC50 up to about 26 µM;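 also: cells exposed to compound for 48 hours before ATP readout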); details: CellTiter-Glo ATP luminescence
[6] = JHH-DIPG-1 glioma cell viability, MIPE5.0 library, CellTiter-Glo luminescence, qHTS (AID 1347067; cut-off not given, nearly all actives have AC50 up to about 26 µM;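 also: cells exposed to compound for 48 hours before readout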); details: JHH-DIPG-1 glioma viability, CellTiter-Glo ATP luminescence
[7] = sensitizers of A549 cells to miR-34 induction, primary screen, imaging, A549 dox-inducible miR-34, nuclei and caspase counts (AID 1347080;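 active = compounds whose cell count with miR-34 switched on is under 0.7 times the count with it off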); details: A549 miR-34 inducible, Hoechst nuclei count, 48 h
[8] = survival rescue of mitochondrial mutant cells in low glucose, primary screen, MELAS cybrids, Rieske KO mouse fibroblasts, CellTiter-Glo (AID 1508586;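 active = mean z-score across replicates of 1.96 or higher in either the MELAS or the Rieske mutant cell line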;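 also: z relative to plate mean and SD of compound and empty wells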)
[9] = LFS_MB_P medulloblastoma growth inhibition, cell-based, chromothripsis tumors, cisplatin or BGB combos (AID 1671449; in the data active = inhibition above about 80%;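 also: cells exposed for 96 hours; 0% = vehicle DMSO and 100% = killing by high DMSO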); details: LFS_MB_P medulloblastoma cells
[10] = HDN33 neuroblastoma growth inhibition, cell-based, chromothripsis tumors, cisplatin or BGB combos (AID 1671450; in the data active = inhibition above about 80%;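 also: cells exposed to compound for four days; 0% = vehicle DMSO and 100% = cell killing by high DMSO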); details: HDN33 neuroblastoma cells, stronger effect = higher value
[11] = ICB984 medulloblastoma cell growth inhibition, synergistic combos for chromothripsis tumors, cisplatin or BGB combos (AID 1671451; call rule not given here;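 also: cells exposed for 96 hours before readout; 0% = vehicle DMSO and 100% = killing by high DMSO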); details: ICB984 medulloblastoma cells, drug combinations, stronger effect = higher value
[12] = HTB85 osteosarcoma cell growth inhibition, synergistic combos for chromothripsis tumors, BGB or cisplatin IC20 combos (AID 1671453; in the data active = inhibition above about 80%;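 also: cells exposed for 96 hours before readout; 0% = vehicle DMSO and 100% = high DMSO killing control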); details: HTB85 osteosarcoma cells, drug combinations, stronger effect = higher value
[13] = MDA-MB-436 breast carcinoma cell growth inhibition, synergistic combos for chromothripsis tumors, BGB or cisplatin combos (AID 1671458; call rule not given here;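 also: cells exposed for 96 hours; 0% = vehicle DMSO and 100% = killing by high DMSO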); details: MDA-MB-436 breast carcinoma growth inhibition, drug combinations, stronger effect = higher value
[14] = growth inhibition of BT084 medulloblastoma cells, cell-based, ICGC_MB145, cisplatin and BGB IC40 combos (AID 1671461; in the data active = inhibition above about 80%;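 also: cells exposed to drugs for 96 hours; 0% = vehicle DMSO and 100% = high DMSO full killing control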); details: drug combinations, stronger effect = higher value
[15] = growth inhibition of RCMB18 medulloblastoma cells, cell-based, cisplatin and BGB IC40 combos (AID 1671462; in the data active = inhibition above about 80%;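 also: cells exposed to compound for four days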); details: stronger effect = higher value
[16] = SU-DIPG-VI glioma cell viability, MIPE4.0 library, CellTiter-Glo luminescence, qHTS (AID 1347066; cut-off not given, nearly all actives have AC50 up to about 30 µM;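 also: cells exposed to compound for 48 hours before readout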); details: CellTiter-Glo ATP luminescence
[17] = SU-DIPG-XXV glioma cell viability, MIPE5.0 library, qHTS (AID 1347068; cut-off not given, nearly all actives have IC50 up to about 30 µM;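 also: cells exposed to compound for 48 hours before viability readout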)
[18] = modifiers of HSF1 nuclear foci, imaging, Selleck Cancer Library (AID 1347162; in the data active = plate-normalised HSF1 focus index below about 0.46); details: human cells, at 10 µM; SSMD: measured here: HSF1 foci SSMD mean; cell count: measured here: cell number; plate-normalised HSF1 focus index: stronger effect = lower value
[19] = ovarian cancer cell viability with rucaparib, profiling panel, oncology-focused library, rucaparib conditional (AID 1508598); details: patient-derived ovarian cancer cells, CellTiter-Glo viability, 144 h, stronger effect = lower value

For CN(C)c1ccc(C(=O)NCCCCCCC(=O)NO)cc1, the AC50 [1] was 1480 nM (active), the AC50 [2] was 743 nM (active) and the AC50 [3] was 1050 nM (active). The AC50 [4] was 934 nM (active), the AC50 [5] was 934 nM (active) and the AC50 [6] was 1180 nM (active). For the same compound, the fold change ([7]; stronger effect = lower value, cell number ratio, induced over uninduced) was 0.925 (inactive) and 1.16 (inactive), the fold change ([7]; measured here: relative caspase fold change +Dox/-Dox) was 1.2 and 1.01 and the cell count ([7]; measured here: total cells with miR-34 induction, stronger effect = lower value) was 3030 and 2210. For the same compound, the cell count ([7]; measured here: total cells without miR-34 induction) was 3270 and 1910, the z-score ([8]; MELAS cybrid survival, CellTiter-Glo 48 h, stronger effect = higher value) was 1.18 (inactive) and the z-score ([8]; Rieske KO mouse fibroblast survival, CellTiter-Glo 72 h) was 0.973. The inhibition ([9]; at 0.5 µM, stronger effect = higher value) was -18.1% (inactive), the inhibition ([9]; measured here: combination with BGB IC20, at 0.005 µM) was -25.6% and the inhibition ([9]; measured here: combination with BGB IC40, at 0.005 µM) was -22.1%. For the same compound, the inhibition ([9]; measured here: combination with BGB IC40, at 0.05 µM) was -25.8%, the inhibition ([9]; measured here: combination with cisplatin, at 0.5 µM, stronger effect = higher value) was -23.5% and the inhibition ([9]; measured here: combination with cisplatin, at 5 µM, stronger effect = higher value) was 107%. The inhibition ([10]; BGB combo, at 5 µM) was 97.7%, the inhibition ([10]; at 0.5 µM) was 36.1% (inactive) and the inhibition ([10]; cisplatin combo, at 5 µM) was 99.4%. For the same compound, the inhibition ([10]; measured here: with BGB IC20 combination, at 0.5 µM) was 24.9%, the inhibition ([10]; measured here: with cisplatin IC20 combination, at 0.5 µM) was 50.9% and the inhibition ([10]; single agent, at 5 µM) was 99.1%. The inhibition ([11]; BGB IC20 combo, at 0.005 µM) was 6.17%, the inhibition ([11]; BGB IC40 combo, at 0.005 µM) was 7.19% and the inhibition ([11]; BGB IC40 combo, at 0.05 µM) was 87.6%. For the same compound, the inhibition ([11]; at 0.5 µM) was -20.5% (inactive), the inhibition ([11]; cisplatin combo, at 0.05 µM) was 87.3% and the inhibition ([11]; cisplatin combo, at 0.5 µM) was -6.9%. The inhibition ([11]; cisplatin combo, at 5 µM) was -44.2%, the inhibition ([11]; measured here: 5 uM single agent, at 5 µM) was -34.3% and the inhibition ([12]; at 0.5 µM) was 28.6% (inactive). It also gave an inhibition ([12]; measured here: with BGB IC20, at 0.5 µM) of 18.8%, an inhibition ([12]; measured here: with BGB IC20, at 5 µM) of 95.5% and an inhibition ([12]; measured here: with cisplatin IC20, at 0.5 µM) of 33.4%. For the same compound, the inhibition ([12]; measured here: with cisplatin IC20, at 5 µM) was 99.7%, the inhibition ([12]; single agent, at 5 µM) was 97.7% and the inhibition ([13]; at 0.5 µM) was 5.27% (inactive). For the same compound, the inhibition ([13]; measured here: BGB combination, at 0.5 µM) was -2.54%, the inhibition ([13]; measured here: BGB combination, at 5 µM) was 46.7% and the inhibition ([13]; measured here: cisplatin combination, at 0.5 µM) was -2.21%. For the same compound, the inhibition ([13]; measured here: cisplatin combination, at 5 µM) was 47.8%, the inhibition ([14]; at 0.5 µM) was 27.2% (inactive) and the inhibition ([14]; cisplatin combination, at 0.5 µM) was 48.8%. For the same compound, the inhibition ([14]; cisplatin combination, at 5 µM) was 101%, the inhibition ([14]; measured here: BGB IC40 combination 0.05 uM, at 0.05 µM) was 2.96% and the inhibition ([14]; single agent, at 5 µM) was 104%. The inhibition ([15]; at 0.5 µM) was 31.7% (inactive), the inhibition ([15]; cisplatin combo, at 5 µM) was 93.3% and the inhibition ([15]; measured here: BGB IC40 combination, at 0.05 µM) was -8.02%. It also gave an inhibition ([15]; measured here: combination with cisplatin, at 0.5 µM) of 62.9% and an inhibition ([15]; single agent, at 5 µM) of 89%.
In the case of C[C@@H](Oc1cc(-c2cnn(C3CCNCC3)c2)cnc1N)c1c(Cl)ccc(F)c1Cl, the AC50 [1] is reported as 4680 nM (active), the AC50 [2] is reported as 16600 nM (active) and the AC50 [3] is reported as 14800 nM (active). For the same compound, the AC50 [4] was 2630 nM (active), the AC50 [5] was 1660 nM (active) and the AC50 [16] was 20900 nM (active). For the same compound, the AC50 [6] was 8330 nM (active), the IC50 [17] was 4680 nM (active) and the SSMD [18] was -10.4. For the same compound, the cell count [18] was 5640, the plate-normalised HSF1 focus index [18] was 0.639 (inactive) and the viability ([19]; at 0.000305 µM, OCI-C5x cells, with rucaparib 10 µM, 100% = cells with rucaparib alone) was 129% (inactive). The viability ([19]; at 0.000305 µM, OCI-C5x cells, without rucaparib) was 131% (inactive), the viability ([19]; at 0.000305 µM, OCI-P5x cells, with rucaparib 20 µM, 100% = cells with rucaparib alone) was 112% (inactive) and the viability ([19]; at 0.000305 µM, OCI-P5x cells, without rucaparib) was 105% (inactive). The viability ([19]; at 0.00122 µM, OCI-C5x cells, with rucaparib 10 µM, 100% = cells with rucaparib alone) was 124% (inactive), the viability ([19]; at 0.00122 µM, OCI-C5x cells, without rucaparib) was 125% (inactive) and the viability ([19]; at 0.00122 µM, OCI-P5x cells, with rucaparib 20 µM, 100% = cells with rucaparib alone) was 103% (inactive). For the same compound, the viability ([19]; at 0.00122 µM, OCI-P5x cells, without rucaparib) was 107% (inactive), the viability ([19]; at 0.00488 µM, OCI-C5x cells, with rucaparib 10 µM, 100% = cells with rucaparib alone) was 136% (inactive) and the viability ([19]; at 0.00488 µM, OCI-C5x cells, without rucaparib) was 133% (inactive). The viability ([19]; at 0.00488 µM, OCI-P5x cells, with rucaparib 20 µM, 100% = cells with rucaparib alone) was 106% (inactive), the viability ([19]; at 0.00488 µM, OCI-P5x cells, without rucaparib) was 104% (inactive) and the viability ([19]; at 0.0195 µM, OCI-C5x cells, with rucaparib 10 µM, 100% = cells with rucaparib alone) was 123% (inactive). The viability ([19]; at 0.0195 µM, OCI-C5x cells, without rucaparib) was 121% (inactive), the viability ([19]; at 0.0195 µM, OCI-P5x cells, with rucaparib 20 µM, 100% = cells with rucaparib alone) was 98.3% (active) and the viability ([19]; at 0.0195 µM, OCI-P5x cells, without rucaparib) was 96.4% (active). The viability ([19]; at 0.0781 µM, OCI-C5x cells, with rucaparib 10 µM, 100% = cells with rucaparib alone) was 125% (inactive), the viability ([19]; at 0.0781 µM, OCI-C5x cells, without rucaparib) was 121% (inactive) and the viability ([19]; at 0.0781 µM, OCI-P5x cells, with rucaparib 20 µM, 100% = cells with rucaparib alone) was 103% (inactive). The viability ([19]; at 0.0781 µM, OCI-P5x cells, without rucaparib) was 98.8% (active), the viability ([19]; at 0.313 µM, OCI-C5x cells, with rucaparib 10 µM, 100% = cells with rucaparib alone) was 118% (inactive) and the viability ([19]; at 0.313 µM, OCI-C5x cells, without rucaparib) was 124% (inactive). The viability ([19]; at 0.313 µM, OCI-P5x cells, with rucaparib 20 µM, 100% = cells with rucaparib alone) was 101% (inactive), the viability ([19]; at 0.313 µM, OCI-P5x cells, without rucaparib) was 94.2% (active) and the viability ([19]; at 1.25 µM, OCI-C5x cells, with rucaparib 10 µM, 100% = cells with rucaparib alone) was 117% (inactive). The viability ([19]; at 1.25 µM, OCI-C5x cells, without rucaparib) was 116% (inactive), the viability ([19]; at 1.25 µM, OCI-P5x cells, with rucaparib 20 µM, 100% = cells with rucaparib alone) was 72.6% (active) and the viability ([19]; at 1.25 µM, OCI-P5x cells, without rucaparib) was 79.6% (active). For the same compound, the viability ([19]; at 5 µM, OCI-C5x cells, with rucaparib 10 µM, 100% = cells with rucaparib alone) was 10.7% (active), the viability ([19]; at 5 µM, OCI-C5x cells, without rucaparib) was 91.2% (active) and the viability ([19]; at 5 µM, OCI-P5x cells, with rucaparib 20 µM, 100% = cells with rucaparib alone) was 6.65% (active). The viability ([19]; at 5 µM, OCI-P5x cells, without rucaparib) was 13.1% (active).
